# Test results taken from ChEMBL document CHEMBL3988442, “University of Dundee, Small-Polar-MMV Screening Library” (2021).
# For some assays here: Results with a measured potency or affinity are listed apart.
# Legend:
# Set-up in all cases: scale not given: direction of the effect not stated beside the values
# [1] = molecular target: Protein translocase subunit SecA (Escherichia coli (strain K12)) (UniProt P10408); assay: Assay to Identify E. coli SecA ATPase Inhibitors; type: functional; details: 30 µM
# [2] = molecular target: T1, Ubiquitin-activating enzyme e1, putative (Leishmania donovani (strain BPK282A1)) (UniProt E9BSI1); assay: Leishmania donovani Ubiquitin Activating Enzyme (LdE1); type: functional; details: 30 µM
# T1 sequence (whole entry): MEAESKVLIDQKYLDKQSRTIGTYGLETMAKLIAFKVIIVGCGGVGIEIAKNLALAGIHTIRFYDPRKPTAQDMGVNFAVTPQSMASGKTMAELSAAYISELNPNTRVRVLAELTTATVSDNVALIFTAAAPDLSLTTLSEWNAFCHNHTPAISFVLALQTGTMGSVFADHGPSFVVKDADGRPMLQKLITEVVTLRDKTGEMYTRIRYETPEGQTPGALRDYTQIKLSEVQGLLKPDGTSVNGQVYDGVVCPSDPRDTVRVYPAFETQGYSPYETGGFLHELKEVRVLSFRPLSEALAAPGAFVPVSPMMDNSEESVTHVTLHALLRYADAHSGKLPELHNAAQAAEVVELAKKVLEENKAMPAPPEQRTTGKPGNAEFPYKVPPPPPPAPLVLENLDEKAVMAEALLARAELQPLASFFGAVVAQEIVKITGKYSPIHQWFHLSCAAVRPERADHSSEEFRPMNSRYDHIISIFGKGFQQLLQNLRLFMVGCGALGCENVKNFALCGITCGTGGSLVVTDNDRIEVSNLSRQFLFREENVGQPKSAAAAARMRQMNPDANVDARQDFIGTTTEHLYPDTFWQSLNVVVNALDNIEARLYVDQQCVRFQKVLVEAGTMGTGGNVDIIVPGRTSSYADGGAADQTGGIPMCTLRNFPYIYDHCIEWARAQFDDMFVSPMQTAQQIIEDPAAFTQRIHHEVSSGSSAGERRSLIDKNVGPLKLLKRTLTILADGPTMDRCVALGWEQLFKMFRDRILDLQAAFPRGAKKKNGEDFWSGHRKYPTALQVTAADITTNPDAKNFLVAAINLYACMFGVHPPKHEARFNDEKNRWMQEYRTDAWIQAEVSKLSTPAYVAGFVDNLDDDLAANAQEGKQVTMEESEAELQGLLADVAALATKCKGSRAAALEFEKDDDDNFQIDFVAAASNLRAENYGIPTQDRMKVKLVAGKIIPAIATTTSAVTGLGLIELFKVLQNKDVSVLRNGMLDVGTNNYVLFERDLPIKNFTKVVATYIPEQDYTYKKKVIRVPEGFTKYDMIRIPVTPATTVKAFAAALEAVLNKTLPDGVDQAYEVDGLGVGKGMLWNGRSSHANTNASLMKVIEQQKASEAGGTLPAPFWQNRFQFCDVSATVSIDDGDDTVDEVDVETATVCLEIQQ
# [3] = molecular target: AMP-activated protein kinase, AMPK (Homo sapiens) (UniProt P54646+O43741+P54619+Q9UGJ0+Q9Y478+Q13131+Q9UGI9); assay: AMP-dependent Kinase enzyme assay. An in vitro enzyme assay that detects ADP turnover that is directly proportional to AMPK activity. This uses naive AMPK that is activated during the assay with MK-8722; type: functional; details: 30 µM
# [4] = molecular target: Sialic acid-binding Ig-like lectin 9 (Homo sapiens) (UniProt Q9Y336); assay: Hs-Siglec9 ALPHAscreen SOP 20170721; details: 10 µM
# Trypanosoma cruzi = assay: Trypanosoma cruzi phosphomannomutase and mannose-1-phosphate guanylyltransferase assay; type: functional; details: 10 µM
# [5] = molecular target: T2, Arginase-2, mitochondrial (Homo sapiens) (UniProt P78540); assay: in vitro enzyme assay to detect the production of urea directly proportional to the activity of Arginase II; type: functional; details: 33.3 µM; note: in the data most compounds retested in dose-response had high values
# T2 sequence (whole entry): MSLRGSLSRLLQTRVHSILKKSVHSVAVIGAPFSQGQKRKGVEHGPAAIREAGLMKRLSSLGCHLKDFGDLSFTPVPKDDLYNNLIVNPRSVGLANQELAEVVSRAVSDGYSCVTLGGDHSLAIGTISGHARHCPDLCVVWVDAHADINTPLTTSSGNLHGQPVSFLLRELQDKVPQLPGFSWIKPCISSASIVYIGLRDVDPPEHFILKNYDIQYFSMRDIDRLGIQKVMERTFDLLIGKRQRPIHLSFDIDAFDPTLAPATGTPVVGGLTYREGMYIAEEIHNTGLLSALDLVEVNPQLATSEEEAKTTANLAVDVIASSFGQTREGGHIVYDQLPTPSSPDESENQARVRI
# [6] = molecular target: T3, Proteasome subunit beta (Trypanosoma cruzi) (UniProt O96673); assay: Trypanosoma cruzi proteasome chymotrypsin-like activity (TcProtChymo) assay.; note: in the data most compounds retested in dose-response had high values; type: functional; details: 9.37 µM
# T3 sequence (whole entry): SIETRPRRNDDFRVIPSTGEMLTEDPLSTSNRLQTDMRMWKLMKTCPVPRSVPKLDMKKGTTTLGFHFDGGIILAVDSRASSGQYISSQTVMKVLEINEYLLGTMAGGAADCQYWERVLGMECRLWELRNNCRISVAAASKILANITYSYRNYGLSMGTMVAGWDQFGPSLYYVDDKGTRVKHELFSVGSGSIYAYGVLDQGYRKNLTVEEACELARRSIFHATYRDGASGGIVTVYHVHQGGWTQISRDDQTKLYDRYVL
# Homo sapiens = species: Homo sapiens; assay: To identify inhibition of the IFN signalling (Jak-Stat) pathway via expression of an eGFP reporter gene under the control of an IFN-stimulated response element (ISRE) containing MxA promoter.; type: functional; details: 30 µM
# [7] = molecular target: T4, Tyrosyl-tRNA synthetase, putative (Trypanosoma cruzi (strain CL Brener)) (UniProt Q4DSP6); assay: Trypanosoma cruzi tyrosyl tRNA synthetase (TcYRS) _High Tyrosine SOP; type: functional; details: 30 µM; note: in the data most compounds retested in dose-response had high values
# T4 sequence (whole entry): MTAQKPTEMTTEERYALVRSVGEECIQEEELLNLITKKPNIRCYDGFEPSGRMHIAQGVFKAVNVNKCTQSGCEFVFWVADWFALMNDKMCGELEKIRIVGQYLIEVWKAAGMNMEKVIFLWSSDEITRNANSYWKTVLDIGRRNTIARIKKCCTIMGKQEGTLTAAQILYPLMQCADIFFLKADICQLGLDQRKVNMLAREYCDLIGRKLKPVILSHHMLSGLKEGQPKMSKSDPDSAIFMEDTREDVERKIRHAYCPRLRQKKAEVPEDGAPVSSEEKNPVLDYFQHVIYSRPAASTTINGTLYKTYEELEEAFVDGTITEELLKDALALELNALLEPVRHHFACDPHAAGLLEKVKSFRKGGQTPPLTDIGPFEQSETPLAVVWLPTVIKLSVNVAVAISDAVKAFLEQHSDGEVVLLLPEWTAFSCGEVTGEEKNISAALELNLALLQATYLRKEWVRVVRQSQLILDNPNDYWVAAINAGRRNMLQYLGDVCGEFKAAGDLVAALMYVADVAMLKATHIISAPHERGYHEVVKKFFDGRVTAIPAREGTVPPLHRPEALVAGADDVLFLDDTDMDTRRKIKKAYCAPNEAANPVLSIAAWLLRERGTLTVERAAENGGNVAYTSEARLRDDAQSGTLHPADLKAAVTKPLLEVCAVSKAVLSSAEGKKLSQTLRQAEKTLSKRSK
# [8] = molecular target: T4, Tyrosyl-tRNA synthetase, putative (Trypanosoma cruzi (strain CL Brener)); assay: Trypanosoma cruzi tyrosyl tRNA synthetase (TcYRS) SOP; type: functional; details: 30 µM
# [9] = molecular target: Chromo domain-containing protein 1 (Saccharomyces cerevisiae (strain ATCC 204508 / S288c) (Baker's yeast)) (UniProt P32657); assay: ScCHD-1 Enzyme Inhibition Assay; type: functional; details: 30 µM; note: in the data most compounds retested in dose-response had high values
# Chromo domain-containing protein 1 (Saccharomyces cerevisiae (strain ATCC 204508 / S288c) (Baker's yeast)), sequence (P32657 whole entry, the tested form may be a part): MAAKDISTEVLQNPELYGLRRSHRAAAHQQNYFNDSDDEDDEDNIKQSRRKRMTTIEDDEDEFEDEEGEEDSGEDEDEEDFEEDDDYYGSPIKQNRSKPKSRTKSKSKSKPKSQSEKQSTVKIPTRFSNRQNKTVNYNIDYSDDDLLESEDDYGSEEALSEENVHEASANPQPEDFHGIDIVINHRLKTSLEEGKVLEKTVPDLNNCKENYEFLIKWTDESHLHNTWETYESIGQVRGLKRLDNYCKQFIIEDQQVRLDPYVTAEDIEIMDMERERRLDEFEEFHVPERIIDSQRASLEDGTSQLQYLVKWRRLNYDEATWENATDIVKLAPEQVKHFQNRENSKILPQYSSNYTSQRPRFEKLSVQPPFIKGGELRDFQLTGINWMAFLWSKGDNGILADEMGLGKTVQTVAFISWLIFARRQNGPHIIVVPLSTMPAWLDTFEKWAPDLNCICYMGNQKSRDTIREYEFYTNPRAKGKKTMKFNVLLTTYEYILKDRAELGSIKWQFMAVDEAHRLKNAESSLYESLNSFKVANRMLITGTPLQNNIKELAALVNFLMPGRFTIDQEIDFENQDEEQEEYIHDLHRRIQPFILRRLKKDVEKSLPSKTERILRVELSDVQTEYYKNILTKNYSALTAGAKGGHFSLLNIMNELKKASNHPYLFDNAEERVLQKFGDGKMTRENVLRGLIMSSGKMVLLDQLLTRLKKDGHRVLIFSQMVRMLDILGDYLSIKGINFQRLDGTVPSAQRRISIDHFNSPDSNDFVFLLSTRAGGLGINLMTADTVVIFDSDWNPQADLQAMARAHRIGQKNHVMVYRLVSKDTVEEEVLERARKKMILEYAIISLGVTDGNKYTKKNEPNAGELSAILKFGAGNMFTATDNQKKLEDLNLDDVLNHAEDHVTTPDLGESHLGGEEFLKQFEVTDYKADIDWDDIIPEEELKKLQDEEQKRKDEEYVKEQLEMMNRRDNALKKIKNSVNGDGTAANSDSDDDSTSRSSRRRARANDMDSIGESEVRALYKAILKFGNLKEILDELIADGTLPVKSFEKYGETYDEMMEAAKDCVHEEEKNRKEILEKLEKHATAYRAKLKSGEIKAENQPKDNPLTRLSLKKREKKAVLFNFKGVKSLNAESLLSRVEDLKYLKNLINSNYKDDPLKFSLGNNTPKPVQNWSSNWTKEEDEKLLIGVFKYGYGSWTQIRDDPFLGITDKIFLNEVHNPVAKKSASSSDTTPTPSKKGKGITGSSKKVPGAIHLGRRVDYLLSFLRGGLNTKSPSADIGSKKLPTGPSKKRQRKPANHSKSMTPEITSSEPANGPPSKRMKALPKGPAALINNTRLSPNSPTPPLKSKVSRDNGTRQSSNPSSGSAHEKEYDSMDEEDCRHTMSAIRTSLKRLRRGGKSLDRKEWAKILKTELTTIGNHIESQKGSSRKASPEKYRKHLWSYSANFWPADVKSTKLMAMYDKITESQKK
# Sialic acid-binding Ig-like lectin 9 (Homo sapiens), sequence (Q9Y336 whole entry): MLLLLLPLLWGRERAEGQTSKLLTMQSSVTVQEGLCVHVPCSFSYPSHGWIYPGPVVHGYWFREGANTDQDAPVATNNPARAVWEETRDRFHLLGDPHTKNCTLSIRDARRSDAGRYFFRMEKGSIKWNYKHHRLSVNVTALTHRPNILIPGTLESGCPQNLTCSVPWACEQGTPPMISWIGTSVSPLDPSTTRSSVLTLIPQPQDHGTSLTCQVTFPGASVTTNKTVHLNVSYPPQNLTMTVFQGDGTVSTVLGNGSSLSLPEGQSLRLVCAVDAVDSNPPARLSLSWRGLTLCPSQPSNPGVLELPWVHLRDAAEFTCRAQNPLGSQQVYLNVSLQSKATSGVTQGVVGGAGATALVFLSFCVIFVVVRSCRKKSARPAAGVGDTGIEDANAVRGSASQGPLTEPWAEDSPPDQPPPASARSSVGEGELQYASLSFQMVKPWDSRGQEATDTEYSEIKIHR
# Protein translocase subunit SecA (Escherichia coli (strain K12)), sequence (P10408 whole entry): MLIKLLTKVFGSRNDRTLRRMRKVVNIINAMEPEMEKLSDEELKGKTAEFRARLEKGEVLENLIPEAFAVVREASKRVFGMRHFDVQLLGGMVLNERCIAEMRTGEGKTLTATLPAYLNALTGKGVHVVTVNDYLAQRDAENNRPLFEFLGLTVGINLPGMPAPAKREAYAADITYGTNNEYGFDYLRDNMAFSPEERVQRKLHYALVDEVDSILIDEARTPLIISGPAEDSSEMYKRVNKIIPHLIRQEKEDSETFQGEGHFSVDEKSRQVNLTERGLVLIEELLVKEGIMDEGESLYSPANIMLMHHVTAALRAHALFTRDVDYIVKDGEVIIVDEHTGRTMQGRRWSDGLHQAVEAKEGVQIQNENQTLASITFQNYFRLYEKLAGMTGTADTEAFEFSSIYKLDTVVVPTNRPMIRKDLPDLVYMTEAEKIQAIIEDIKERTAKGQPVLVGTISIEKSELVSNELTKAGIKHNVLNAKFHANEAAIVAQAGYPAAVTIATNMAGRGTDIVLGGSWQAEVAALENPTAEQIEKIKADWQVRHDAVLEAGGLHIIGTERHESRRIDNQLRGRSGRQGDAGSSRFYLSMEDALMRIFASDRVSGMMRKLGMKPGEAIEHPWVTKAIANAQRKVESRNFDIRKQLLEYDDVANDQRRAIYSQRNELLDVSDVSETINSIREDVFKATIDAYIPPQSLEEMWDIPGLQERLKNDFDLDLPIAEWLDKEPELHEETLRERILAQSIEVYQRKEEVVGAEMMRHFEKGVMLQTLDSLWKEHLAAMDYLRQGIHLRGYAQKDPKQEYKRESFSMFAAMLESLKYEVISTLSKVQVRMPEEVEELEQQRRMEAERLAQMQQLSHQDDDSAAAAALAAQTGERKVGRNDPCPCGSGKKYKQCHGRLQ
Compound,Percent Effect [1] [%],Percent Effect [2] [%],Percent Effect [3] [%],Percent Effect [4] [%],Percent Effect (Trypanosoma cruzi) [%],Percent Effect [5] [%],Percent Effect [6] [%],Percent Effect (Homo sapiens) [%],Percent Effect [7] [%],Percent Effect [8] [%],Percent Effect [9] [%]
Cc1[nH]ccc1C(=O)N1CCC(c2nnc(Cn3ccnc3)n2C)CC1,-1.99,8.22,-2.31,4.71,-4.56,-4.79,15.3,22.3,6.25,16.1,0.967
Cc1cccc(-n2ncc(C(=O)N3CCn4c(C)nnc4C3)c2C)c1,-5.28,13.2,0.162,-0.191,-4.58,1.8,5.16,12.8,-0.493,3.7,-0.99
Cc1ccc(NC(=O)NCCCc2n[nH]c(N)c2C#N)cc1,-1.33,15.2,3.73,-1.97,-3.12,1.9,13.5,13.3,5.42,11.4,-3.94
CS(=O)(=O)N1CCCC12CCCN(S(=O)(=O)c1cc(F)cc(F)c1)C2 (configuration not stated),-5.6,-8.11,3.16,-10,-3.23,-2.23,10,14.4,0,-1.24,-0.985
Cc1nc(CNC(=O)NCC(O)c2cccc(Cl)c2)cs1 (configuration not stated),-1.26,2.7,-4.33,3.81,-8.69,-4.29,23.4,6.47,0.529,4.88,-3.89
CCc1cnc(N2C[C@H]3C[C@H](C(=O)N(C)C)[C@@H](C2)O3)nc1,-0.24,13.3,0.237,8.45,0.579,-53.6,2.91,-12.6,5.21,10,-6.38
CSc1ccc(S(=O)(=O)N2CCCCC2CCNC(C)=O)cc1 (configuration not stated),0.287,11,-3.42,4.24,1.59,1.6,14.8,9.17,7.29,16.1,-5.63
COc1cccc(CNCc2nnc3n2CC(C(F)(F)F)CC3)c1 (configuration not stated),0.608,-2.7,-0.757,8.38,1.27,45.4,5.92,9.33,6.45,16.1,-13
NC(=O)c1ccc(OCC(=O)N2CCCC(n3cccn3)C2)cc1 (configuration not stated),-3.58,15.6,6.85,2.82,-2.06,1.9,7.2,1.54,7.62,14.1,-7.55
Cc1nc(Nc2ncccn2)cc(C2CCCN2C2CCOCC2)n1 (configuration not stated),-5.08,6.76,3.91,3.68,0.593,-3.48,-1.72,13.7,9.68,11.7,-3.64
Nc1nccc(N2CCCC(CO)(CCOc3ccccc3)C2)n1 (configuration not stated),-4.62,2.6,-0.596,19,8.75,-13.8,15.3,41.9,7.53,13.6,-3.14
O=C(NC1CCS(=O)(=O)C1)c1sccc1-c1ccc(F)cc1 (configuration not stated),-6.43,5.41,2.1,-6.95,-4.4,-0.248,8.15,-15.8,0,6.17,11.7
c1ccc(CN2CCN(Cc3cscn3)CC2)cc1,-3.29,15.6,2.52,7.55,0.49,3.58,7.2,7.07,8.57,18.8,-19.7
Cc1cnn(CC2CCCN2Cc2nccn2C)c1 (configuration not stated),-3.05,-16.5,-3.78,-0.409,3.59,1.5,3.94,4.67,4.17,5.06,-13.2
Cc1ccc(C(=O)N2CCN(CCCSCC#N)CC2)o1,-3.54,-5.48,1.04,10.8,1.98,-2.4,6.42,18.1,4.17,11.1,0.208
Cc1nc2cc(C(=O)N3CCCC(n4cncn4)C3)ccc2n1C (configuration not stated),-4.14,5.41,-2.29,11.4,9.75,-0.924,-5.21,0.593,3.96,13.4,-2.87
CC1CCN(CCNC(=O)c2ccccc2N2CCOCC2)CC1,0.622,11,-2.96,1.48,-1.98,-2.79,24.1,5.31,13.5,16.1,-2.45
Cc1nc(CN2CCOC(Cn3cncn3)C2)nc2ccccc12 (configuration not stated),-1.64,-2.6,3.13,0.385,3.04,-1.05,9.62,-20.1,5.71,0,-15.8
Cc1cnn(C2CN(CC(O)c3ccc4c(c3)OCCO4)C2)c1 (configuration not stated),-0.511,-24,-2.25,-4.57,-0.292,0,7.5,10.6,13.7,13.6,-6.83
COc1ccc(C2Nc3ccccc3C3=NCCCN32)cc1OC (configuration not stated),-5.46,-2.67,8.31,-1.83,-0.787,-1.63,-2.91,11.5,0,1.28,-8.33
Cc1cc(NC(=O)CN2CCn3c(nnc3C3CC3)C2)n(C)n1,-3.7,-5.26,11.5,-1.43,-4.7,0,4.84,21.3,-0.49,0,3.45
COC(=O)CCN1CCCC1c1ccccc1Cl (configuration not stated),-3.1,-2.67,-1.16,1.78,2.04,-1.56,5.41,1.88,3.83,6.17,-0.731
